# Measured values reported in PubChem BioAssay (EPA / NIEHS).
# Inconclusive results are not listed. Active and inactive are the calls of the source. How the source made its calls: active means hit-call score of the fitted dose curve at least 0.9, where 1 is the maximum; inconclusive means response in the unintended direction; inactive means score below 0.9.
# Test system: not listed separately
# Experiment: TOX21_p53_BLA_p4_viability: Viability Assessment in the Tox21 HCT-116 p53 Agonism Beta-lactamase Assay, Phase 4 (AID 2283597);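 further: hits lower the luminescence signal meaning cytotoxicity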
# Procedure, shortened: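 HCT116 p53-bla cells (4000/well) rested 5 h at 37C, then received compounds in DMSO (217-fold dilution) for 16 h at 37C, 5% CO2. CellTiter-Glo was added after the CCF4-AM read, and luminescence was read after 30 min at room temperature.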
row,SMILES,outcome
1,COc1cc(C(=O)N2CCCCCCC2)cc(OC)c1OC,inactive
2,COCc1ccc(COC)cc1,inactive
3,O=C(c1ccc(Cl)cc1)c1ccc(Cl)cc1,inactive
4,Cc1cccc(C)c1NC(=O)NC1=CCCN1C,inactive
5,CC(C)(C)NSc1nc2ccccc2s1,inactive
6,Cc1ccccc1N1C(=O)c2cc(S(N)(=O)=O)c(Cl)cc2NC1C (stereo not drawn),inactive
7,NCC1CCC(C(=O)Oc2ccc(CCC(=O)O)cc2)CC1 (stereo not drawn),inactive
8,CC(=O)OCC(=O)[C@@]1(O)[C@H](C)C[C@H]2[C@@H]3C[C@H](F)C4=CC(=O)C=C[C@]4(C)[C@H]3[C@@H](O)C[C@@]21C,inactive

# Molecular target: Cellular tumor antigen p53 (Homo sapiens) (UniProt P04637)
# Experiment: TOX21_p53_BLA_p5_ratio: Tox21 HCT-116 p53 Agonism Beta-lactamase Assay, Ratio, Phase 5 (AID 2283599)
# Procedure, shortened: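 Beta-lactamase reporter ratio (blue 460 nm over green 530 nm, 405 nm excitation) after 2 h CCF4-AM loading, in HCT-116 cells exposed 16 h at 37 C to compounds pinned at 217-fold dilution. Increases relative to DMSO baseline scored.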
# Chain of Cellular tumor antigen p53 (Homo sapiens) (P04637 whole entry, looked up): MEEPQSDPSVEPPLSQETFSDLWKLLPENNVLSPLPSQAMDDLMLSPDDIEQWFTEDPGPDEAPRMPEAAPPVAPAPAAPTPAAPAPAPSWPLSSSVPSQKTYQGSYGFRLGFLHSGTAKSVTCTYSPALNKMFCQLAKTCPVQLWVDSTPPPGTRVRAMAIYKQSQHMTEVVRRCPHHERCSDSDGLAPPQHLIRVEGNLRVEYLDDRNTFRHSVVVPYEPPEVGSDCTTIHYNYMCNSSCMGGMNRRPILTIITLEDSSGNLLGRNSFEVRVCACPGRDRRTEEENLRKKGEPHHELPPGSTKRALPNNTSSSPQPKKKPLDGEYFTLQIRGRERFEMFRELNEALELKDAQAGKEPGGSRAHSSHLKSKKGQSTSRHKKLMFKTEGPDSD
SMILES,outcome,AC50
CC(C)(C)c1nnc(NS(=O)(=O)c2ccccc2)s1,inactive,
CC(N)CN (stereo not drawn),inactive,
C=CCCCCCC,inactive,
CN1CCN(c2cc3c(cc2F)c(=O)c(C(=O)O)cn3-c2ccc(F)cc2)CC1,inactive,
CCCCc1ncc(/C=C(\Cc2cccs2)C(=O)O)n1Cc1ccc(C(=O)O)cc1,inactive,
Cc1cc(N)c(S(=O)(=O)O)cc1Cl,inactive,
CC1(C)S[C@@H]2[C@H](NC(=O)[C@@H](NC(=O)N3CCNC3=O)c3ccccc3)C(=O)N2[C@H]1C(=O)O,inactive,
NC(CO)C(=O)NNCc1ccc(O)c(O)c1O (stereo not drawn),inactive,
CC(=O)Nc1ccc(OCC(O)CNC(C)C)cc1 (stereo not drawn),inactive,
CCN1C(=O)c2ccccc2C1Nc1ccc(OCCN2CCCCC2)cc1 (stereo not drawn),inactive,
CC/C(=C(/CC)c1ccc(OP(=O)(O)O)cc1)c1ccc(OP(=O)(O)O)cc1,inactive,
CC(C)c1ccccc1C(C)C,,67 µM (active)
COCCOC(=O)CC#N,inactive,
CCN(CCO)CCCC(C)Nc1ccnc2cc(Cl)ccc12 (stereo not drawn),inactive,
FC(F)(F)c1ccccc1-n1ccnc1,inactive,
CN(C)CCC(O)(c1ccccc1)c1ccccc1Cl (stereo not drawn),inactive,
CN[C@@H]1CCc2[nH]c3ccc(C(N)=O)cc3c2C1,inactive,

# Test system: not listed separately
# Experiment: TOX21_p53_BLA_p5_viability: Viability Assessment in the Tox21 HCT-116 p53 Agonism Beta-lactamase Assay, Phase 5 (AID 2283600)
# Procedure, shortened: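 Cells were plated at 4000/well, rested 5 h at 37C, then given compounds in DMSO (217-fold dilution) for 16 h at 37C, 5% CO2. Following the CCF4-AM beta-lactamase read, CellTiter-Glo was added and luminescence was read after 30 min at room temperature.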
row,SMILES,outcome
1,CC(C)(C)c1nnc(NS(=O)(=O)c2ccccc2)s1,inactive
2,COc1cc(C(=O)N2CCCCCCC2)cc(OC)c1OC,inactive
3,C=CCCCCCC,inactive
4,CCC(O)c1ccccc1 (stereo not drawn),inactive
5,CN1CCN(c2cc3c(cc2F)c(=O)c(C(=O)O)cn3-c2ccc(F)cc2)CC1,inactive
6,C=CC(C)CCC=C(C)C (stereo not drawn),inactive
7,CCCCOC(=O)CC#N,inactive
8,COC(C)OC,inactive
9,CC(C)C(=O)OCC(C)(C)C(O)C(C)C (stereo not drawn),inactive
10,CC1(C)S[C@@H]2[C@H](NC(=O)[C@@H](NC(=O)N3CCNC3=O)c3ccccc3)C(=O)N2[C@H]1C(=O)O,inactive
11,O=C(c1ccc(Cl)cc1)c1ccc(Cl)cc1,inactive
12,NC(CO)C(=O)NNCc1ccc(O)c(O)c1O (stereo not drawn),inactive
13,CC(=O)Nc1ccc(OCC(O)CNC(C)C)cc1 (stereo not drawn),inactive
14,CC(C)(C)NSc1nc2ccccc2s1,inactive
15,CC(C)c1ccccc1C(C)C,inactive
16,COCCOC(=O)CC#N,inactive
17,Cc1ccccc1N1C(=O)c2cc(S(N)(=O)=O)c(Cl)cc2NC1C (stereo not drawn),inactive
18,COc1ccc(-c2cc(=O)c3c(O)cc(O[C@@H]4O[C@H](CO[C@@H]5O[C@@H](C)[C@H](O)[C@@H](O)[C@H]5O)[C@@H](O)[C@H](O)[C@H]4O)cc3o2)cc1O,inactive
19,OC[C@H]1O[C@@H](OCCc2ccc(O)cc2)[C@H](O)[C@@H](O)[C@@H]1O,inactive
20,FC(F)(F)c1ccccc1-n1ccnc1,inactive
21,CN(C)CCC(O)(c1ccccc1)c1ccccc1Cl (stereo not drawn),inactive

# Molecular target: Cellular tumor antigen p53 (Homo sapiens) (UniProt P04637)
# Experiment: TOX21_p53_BLA_p4_ratio: Tox21 HCT-116 p53 Agonism Beta-lactamase Assay, Ratio, Phase 4 (AID 2283601)
# Procedure, shortened: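 Signal is the blue/green (460nm/530nm) ratio of cleaved versus uncleaved CCF4-AM substrate, read after 2 h substrate loading. Cells were HCT116 carrying the p53-responsive beta-lactamase reporter, dosed 16 h at 37C, 5% CO2; CellTiter-Glo measured in parallel.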
row,SMILES,outcome
1,CC(N)CN (stereo not drawn),inactive
2,COc1cc(C(=O)N2CCCCCCC2)cc(OC)c1OC,inactive
3,CCC(O)c1ccccc1 (stereo not drawn),inactive
4,CN1CCN(c2cc3c(cc2F)c(=O)c(C(=O)O)cn3-c2ccc(F)cc2)CC1,inactive
5,CCCCc1ncc(/C=C(\Cc2cccs2)C(=O)O)n1Cc1ccc(C(=O)O)cc1,inactive
6,C=CC(C)CCC=C(C)C (stereo not drawn),inactive
7,CCCCOC(=O)CC#N,inactive
8,COC(C)OC,inactive
9,CC(C)C(=O)OCC(C)(C)C(O)C(C)C (stereo not drawn),inactive
10,O=C(c1ccc(Cl)cc1)c1ccc(Cl)cc1,inactive
11,Cc1cccc(C)c1NC(=O)NC1=CCCN1C,inactive
12,CCC(=O)Nc1ccc(O)cc1,inactive
13,NC(CO)C(=O)NNCc1ccc(O)c(O)c1O (stereo not drawn),inactive
14,CC(=O)Nc1ccc(OCC(O)CNC(C)C)cc1 (stereo not drawn),inactive
15,CCN1C(=O)c2ccccc2C1Nc1ccc(OCCN2CCCCC2)cc1 (stereo not drawn),inactive
16,CC/C(=C(/CC)c1ccc(OP(=O)(O)O)cc1)c1ccc(OP(=O)(O)O)cc1,inactive
17,CC(C)(C)NSc1nc2ccccc2s1,inactive
18,CC(C)c1ccccc1C(C)C,inactive
19,COCCOC(=O)CC#N,inactive
20,CC(=O)OCC1=C(C(=O)O)N2C(=O)[C@@H](NC(=O)Cc3ccccc3)[C@H]2SC1,inactive
21,Cc1ccccc1N1C(=O)c2cc(S(N)(=O)=O)c(Cl)cc2NC1C (stereo not drawn),inactive
22,COc1ccc(-c2cc(=O)c3c(O)cc(O[C@@H]4O[C@H](CO[C@@H]5O[C@@H](C)[C@H](O)[C@@H](O)[C@H]5O)[C@@H](O)[C@H](O)[C@H]4O)cc3o2)cc1O,inactive
23,OC[C@H]1O[C@@H](OCCc2ccc(O)cc2)[C@H](O)[C@@H](O)[C@@H]1O,inactive
24,NCC1CCC(C(=O)Oc2ccc(CCC(=O)O)cc2)CC1 (stereo not drawn),inactive
25,CCN(CCO)CCCC(C)Nc1ccnc2cc(Cl)ccc12 (stereo not drawn),inactive
26,CC(=O)OCC(=O)[C@@]1(O)[C@H](C)C[C@H]2[C@@H]3C[C@H](F)C4=CC(=O)C=C[C@]4(C)[C@H]3[C@@H](O)C[C@@]21C,inactive
27,CN[C@@H]1CCc2[nH]c3ccc(C(N)=O)cc3c2C1,inactive
